{"source": "PubChem BioAssay (NCI)", "key": {"[1]": {"experiment": "NCI Yeast Anticancer Drug Screen. Data for the rad52 strain (AID 147);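 note: 0% = growth of vehicle-treated control cultures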", "conditions": "S. cerevisiae rad52 mutant growth inhibition, stronger effect = higher value", "procedure,_shortened": "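Vehicle-treated cultures served as the reference for growth inhibition of compound-exposed yeast bearing a DNA repair mutation.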"}, "[2]": {"experiment": "NCI Yeast Anticancer Drug Screen. Data for the rad50EPP+ strain (AID 151);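 note: 0% = growth of vehicle-treated control cultures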", "conditions": "S. cerevisiae rad50 mutant strain, stronger effect = higher value", "procedure,_shortened": "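In this screen, rad50EPP+ yeast were exposed to compounds. Growth inhibition was scored against vehicle-treated controls.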"}, "[3]": {"experiment": "NCI Yeast Anticancer Drug Screen. Data for the mgt1 strain (AID 153)", "conditions": "S. cerevisiae mgt1 mutant growth inhibition, stronger effect = higher value", "procedure,_shortened": "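mgt1 strain exposed; growth vs vehicle control recorded as inhibition.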"}, "[4]": {"experiment": "NCI Yeast Anticancer Drug Screen. Data for the rad50 strain (AID 155);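 note: 0% = growth of vehicle-only cultures of the same strain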", "conditions": "S. cerevisiae rad50 strain growth inhibition, stronger effect = higher value", "procedure,_shortened": "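Relative growth inhibition (compound vs vehicle) was measured in yeast with a defined repair-gene alteration.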"}, "[5]": {"experiment": "NCI Yeast Anticancer Drug Screen. Data for the mec2-1 strain (AID 157)", "conditions": "S. cerevisiae mec2-1 strain, stronger effect = higher value", "procedure,_shortened": "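Vehicle-treated cultures served as reference for growth inhibition of compound-exposed mec2-1 yeast.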"}, "[6]": {"experiment": "NCI Yeast Anticancer Drug Screen. Data for the rad14 strain (AID 159);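 note: 0% = growth of vehicle-treated control cultures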", "conditions": "S. cerevisiae rad14 strain growth inhibition, stronger effect = higher value", "procedure,_shortened": "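Screen for anticancer potential: a yeast strain altered in DNA damage repair is grown with compound, and reduced growth is quantified against vehicle controls.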"}, "[7]": {"experiment": "NCI Yeast Anticancer Drug Screen. Data for the sgs1 mgt1 strain (AID 161);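 note: 0% = growth of cultures given vehicle only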", "conditions": "S. cerevisiae sgs1 mgt1 strain, stronger effect = higher value", "procedure,_shortened": "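Read-out: growth inhibition vs vehicle controls. Cells: mutant yeast strain deficient in DNA damage repair.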"}, "[8]": {"experiment": "NCI Yeast Anticancer Drug Screen. Data for the CLN2oe strain (AID 163);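 note: 0% = growth of vehicle-only control cultures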", "conditions": "S. cerevisiae CLN2oe strain, stronger effect = higher value", "procedure,_shortened": "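Inhibition relative to vehicle-treated yeast is reported. Cells: strain with genetic alteration in cell-cycle control, grown with compound.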"}, "[9]": {"experiment": "NCI Yeast Anticancer Drug Screen. Data for the cln2 rad14 strain (AID 165);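 note: 0% = growth equal to vehicle treated cultures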", "conditions": "S. cerevisiae cln2 rad14 strain, stronger effect = higher value", "procedure,_shortened": "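Each compound was tested on cln2 rad14 yeast. Inhibition of growth was calculated against vehicle-exposed controls.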"}, "[10]": {"experiment": "NCI Yeast Anticancer Drug Screen. Data for the bub3 strain (AID 167)", "conditions": "S. cerevisiae bub3 mutant strain, stronger effect = higher value", "procedure,_shortened": "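Screening used yeast with an engineered genetic alteration affecting cell cycle control. Compound-exposed cultures were compared with vehicle cultures, and reduced growth was taken as inhibition.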"}, "[11]": {"experiment": "NCI Yeast Anticancer Drug Screen. Data for the wt2 strain (AID 169);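 note: 0% = growth of vehicle-treated yeast cultures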", "conditions": "S. cerevisiae wt2 strain growth inhibition, stronger effect = higher value", "procedure,_shortened": "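Inhibition of yeast growth was determined after compound treatment, normalised to controls receiving only vehicle.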"}, "[12]": {"experiment": "NCI Yeast Anticancer Drug Screen. Data for the mlh1 strain (AID 171);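 note: 0% = growth of vehicle-treated control cultures of the same strain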", "conditions": "S. cerevisiae mlh1 strain growth inhibition, stronger effect = higher value", "procedure,_shortened": "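Vehicle-normalised growth inhibition of a repair- or checkpoint-altered yeast strain following compound treatment.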"}, "[13]": {"experiment": "NCI Yeast Anticancer Drug Screen. Data for the sgs1 strain (AID 173);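 note: 0% = growth of vehicle-only control cultures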", "conditions": "S. cerevisiae sgs1 mutant, stronger effect = higher value", "procedure,_shortened": "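Screen format: yeast with repair or checkpoint alterations, compound exposure, growth read relative to vehicle.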"}, "[14]": {"experiment": "NCI Yeast Anticancer Drug Screen. Data for the mlh1 rad18 strain (AID 175)", "conditions": "S. cerevisiae mlh1 rad18 strain growth inhibition, stronger effect = higher value", "procedure,_shortened": "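Vehicle-treated cultures served as the reference for growth inhibition in a yeast strain carrying DNA damage repair alterations exposed to each compound.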"}, "[15]": {"experiment": "NCI Yeast Anticancer Drug Screen. Data for the rad18 strain (AID 177)", "conditions": "S. cerevisiae rad18 mutant growth inhibition, stronger effect = higher value", "procedure,_shortened": "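Test articles were incubated with altered yeast defective in DNA damage repair. Results are given as inhibition of growth versus vehicle.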"}, "[16]": {"conditions": "at 5.0 µM (retest, dose inferred, filed as 0.5)"}, "[17]": {"conditions": "at 50.0 µM (retest, dose inferred, filed as 5.0)"}}, "note": "About 79,000 compounds went through this panel and 15% of them were active in at least one assay; those are over-represented in the sample as a whole. Unmarked numbers belong to inactive results. The source made the active and inactive calls. Cut-off read from the data, not from the text of the source: active = growth inhibition above about 70%; inactive = the rest.", "data": [{"smiles": "Cc1ccc(-n2cc(-c3ccc(Cl)cc3)c(C#N)c2N)cc1", "values": [{"measurement": "growth inhibition", "setting": "[1]; at 1.2 µM", "result": 0, "unit": "%"}, {"measurement": "growth inhibition", "setting": "[1]; at 3.7 µM", "result": 1, "unit": "%"}, {"measurement": "growth inhibition", "setting": "[1]; at 11.0 µM", "result": 6, "unit": "%"}, {"measurement": "growth inhibition", "setting": "[1]; at 33.0 µM", "result": 17, "unit": "%"}, {"measurement": "growth inhibition", "setting": "[1]; at 100.0 µM", "result": 23, "unit": "%"}, {"measurement": "growth inhibition", "setting": "[2]; at 1.2 µM", "result": -1, "unit": "%"}, {"measurement": "growth inhibition", "setting": "[2]; at 3.7 µM", "result": 3, "unit": "%"}, {"measurement": "growth inhibition", "setting": "[2]; at 11.0 µM", "result": 23, "unit": "%"}, {"measurement": "growth inhibition", "setting": "[2]; at 33.0 µM", "result": 56, "unit": "%"}, {"measurement": "growth inhibition", "setting": "[2]; at 100.0 µM", "result": 56, "unit": "%"}, {"measurement": "growth inhibition", "setting": "[3]; at 1.2 µM", "result": 1, "unit": "%"}, {"measurement": "growth inhibition", "setting": "[3]; at 3.7 µM", "result": -4, "unit": "%"}, {"measurement": "growth inhibition", "setting": "[3]; at 11.0 µM", "result": 2, "unit": "%"}, {"measurement": "growth inhibition", "setting": "[3]; at 33.0 µM", "result": -41, "unit": "%"}, {"measurement": "growth inhibition", "setting": "[3]; at 100.0 µM", "result": -3, "unit": "%"}, {"measurement": "growth inhibition", "setting": "[4]; at 1.2 µM", "result": -3, "unit": "%"}, {"measurement": "growth inhibition", "setting": "[4]; at 3.7 µM", "result": -3, "unit": "%"}, {"measurement": "growth inhibition", "setting": "[4]; [16]", "result": 13, "unit": "%"}, {"measurement": "growth inhibition", "setting": "[4]; at 11.0 µM", "result": -31, "unit": "%"}, {"measurement": "growth inhibition", "setting": "[4]; at 33.0 µM", "result": 4, "unit": "%"}, {"measurement": "growth inhibition", "setting": "[4]; [17]", "result": 69, "unit": "%"}, {"measurement": "growth inhibition", "setting": "[4]; at 50.0 µM", "result": 63.3, "unit": "%"}, {"measurement": "growth inhibition", "setting": "[4]; at 100.0 µM", "result": 13, "unit": "%"}, {"measurement": "growth inhibition", "setting": "[5]; at 1.2 µM", "result": 0, "unit": "%"}, {"measurement": "growth inhibition", "setting": "[5]; at 3.7 µM", "result": -8, "unit": "%"}, {"measurement": "growth inhibition", "setting": "[5]; [16]", "result": -3, "unit": "%"}, {"measurement": "growth inhibition", "setting": "[5]; at 11.0 µM", "result": -4, "unit": "%"}, {"measurement": "growth inhibition", "setting": "[5]; at 33.0 µM", "result": -4, "unit": "%"}, {"measurement": "growth inhibition", "setting": "[5]; [17]", "result": 43, "unit": "%"}, {"measurement": "growth inhibition", "setting": "[5]; at 50.0 µM", "result": 47.3, "unit": "%"}, {"measurement": "growth inhibition", "setting": "[5]; at 100.0 µM", "result": 1, "unit": "%"}, {"measurement": "growth inhibition", "setting": "[6]; at 1.2 µM", "result": -1, "unit": "%"}, {"measurement": "growth inhibition", "setting": "[6]; at 3.7 µM", "result": 1, "unit": "%"}, {"measurement": "growth inhibition", "setting": "[6]; at 11.0 µM", "result": -1, "unit": "%"}, {"measurement": "growth inhibition", "setting": "[6]; at 33.0 µM", "result": -12, "unit": "%"}, {"measurement": "growth inhibition", "setting": "[6]; at 100.0 µM", "result": 5, "unit": "%"}, {"measurement": "growth inhibition", "setting": "[7]; [16]", "result": -3, "unit": "%"}, {"measurement": "growth inhibition", "setting": "[7]; [17]", "result": 52, "unit": "%"}, {"measurement": "growth inhibition", "setting": "[7]; at 50.0 µM", "result": 67.6, "unit": "%"}, {"measurement": "growth inhibition", "setting": "[8]; at 1.2 µM", "result": -6, "unit": "%"}, {"measurement": "growth inhibition", "setting": "[8]; at 3.7 µM", "result": -13, "unit": "%"}, {"measurement": "growth inhibition", "setting": "[8]; at 11.0 µM", "result": -12, "unit": "%"}, {"measurement": "growth inhibition", "setting": "[8]; at 33.0 µM", "result": -7, "unit": "%"}, {"measurement": "growth inhibition", "setting": "[8]; at 100.0 µM", "result": -4, "unit": "%"}, {"measurement": "growth inhibition", "setting": "[9]; [16]", "result": -9, "unit": "%"}, {"measurement": "growth inhibition", "setting": "[9]; [17]", "result": 7, "unit": "%"}, {"measurement": "growth inhibition", "setting": "[9]; at 50.0 µM", "result": 43.6, "unit": "%"}, {"measurement": "growth inhibition", "setting": "[10]; at 1.2 µM", "result": -6, "unit": "%"}, {"measurement": "growth inhibition", "setting": "[10]; at 3.7 µM", "result": -5, "unit": "%"}, {"measurement": "growth inhibition", "setting": "[10]; [16]", "result": -33, "unit": "%"}, {"measurement": "growth inhibition", "setting": "[10]; at 11.0 µM", "result": 3, "unit": "%"}, {"measurement": "growth inhibition", "setting": "[10]; at 33.0 µM", "result": -2, "unit": "%"}, {"measurement": "growth inhibition", "setting": "[10]; [17]", "result": 64, "unit": "%"}, {"measurement": "growth inhibition", "setting": "[10]; at 50.0 µM", "result": 61.6, "unit": "%"}, {"measurement": "growth inhibition", "setting": "[10]; at 100.0 µM", "result": 8, "unit": "%"}, {"measurement": "growth inhibition", "setting": "[11]; at 1.2 µM", "result": -1, "unit": "%"}, {"measurement": "growth inhibition", "setting": "[11]; at 3.7 µM", "result": -1, "unit": "%"}, {"measurement": "growth inhibition", "setting": "[11]; at 11.0 µM", "result": 1, "unit": "%"}, {"measurement": "growth inhibition", "setting": "[11]; at 33.0 µM", "result": 3, "unit": "%"}, {"measurement": "growth inhibition", "setting": "[11]; at 100.0 µM", "result": 4, "unit": "%"}, {"measurement": "growth inhibition", "setting": "[12]; at 1.2 µM", "result": -6, "unit": "%"}, {"measurement": "growth inhibition", "setting": "[12]; at 3.7 µM", "result": -5, "unit": "%"}, {"measurement": "growth inhibition", "setting": "[12]; at 11.0 µM", "result": -1, "unit": "%"}, {"measurement": "growth inhibition", "setting": "[12]; at 33.0 µM", "result": -2, "unit": "%"}, {"measurement": "growth inhibition", "setting": "[12]; at 100.0 µM", "result": -4, "unit": "%"}, {"measurement": "growth inhibition", "setting": "[13]; at 1.2 µM", "result": -2, "unit": "%"}, {"measurement": "growth inhibition", "setting": "[13]; at 3.7 µM", "result": 0, "unit": "%"}, {"measurement": "growth inhibition", "setting": "[13]; at 11.0 µM", "result": 2, "unit": "%"}, {"measurement": "growth inhibition", "setting": "[13]; at 33.0 µM", "result": 10, "unit": "%"}, {"measurement": "growth inhibition", "setting": "[13]; at 100.0 µM", "result": 16, "unit": "%"}, {"measurement": "growth inhibition", "setting": "[14]; [16]", "result": -15, "unit": "%"}, {"measurement": "growth inhibition", "setting": "[14]; [17]", "result": 55, "unit": "%"}, {"measurement": "growth inhibition", "setting": "[14]; at 50.0 µM", "result": "78.3% (active)"}, {"measurement": "growth inhibition", "setting": "[15]; at 1.2 µM", "result": -5, "unit": "%"}, {"measurement": "growth inhibition", "setting": "[15]; at 3.7 µM", "result": 1, "unit": "%"}, {"measurement": "growth inhibition", "setting": "[15]; at 11.0 µM", "result": 4, "unit": "%"}, {"measurement": "growth inhibition", "setting": "[15]; at 33.0 µM", "result": 6, "unit": "%"}, {"measurement": "growth inhibition", "setting": "[15]; at 100.0 µM", "result": 41, "unit": "%"}]}]}
